# Laboratory results reported in article PMC7862700, “An all-to-all approach to the identification of sequence-specific readers for epigenetic DNA modifications on cytosine”.
# Tests used:
# Experiment in all cases: DAPPL (digital affinity profiling via proximity ligation, sequencing); 10 mM Tris-HCl pH 7.5, 50 mM NaCl, 1 mM DTT, 4% glycerol, room temperature, 30 min; GST-TFs on glutathione beads, 16-mer random dsDNA library, 0.1% formaldehyde crosslink after washing; high values mean tight binding
# Conditions in all cases: protein: recombinant; tags: N-terminal GST; dsDNA, one strand shown
# FLI1 = molecular target: T1, FLI1 (Homo sapiens, UniProt Q01543 1-452)
# T1 sequence: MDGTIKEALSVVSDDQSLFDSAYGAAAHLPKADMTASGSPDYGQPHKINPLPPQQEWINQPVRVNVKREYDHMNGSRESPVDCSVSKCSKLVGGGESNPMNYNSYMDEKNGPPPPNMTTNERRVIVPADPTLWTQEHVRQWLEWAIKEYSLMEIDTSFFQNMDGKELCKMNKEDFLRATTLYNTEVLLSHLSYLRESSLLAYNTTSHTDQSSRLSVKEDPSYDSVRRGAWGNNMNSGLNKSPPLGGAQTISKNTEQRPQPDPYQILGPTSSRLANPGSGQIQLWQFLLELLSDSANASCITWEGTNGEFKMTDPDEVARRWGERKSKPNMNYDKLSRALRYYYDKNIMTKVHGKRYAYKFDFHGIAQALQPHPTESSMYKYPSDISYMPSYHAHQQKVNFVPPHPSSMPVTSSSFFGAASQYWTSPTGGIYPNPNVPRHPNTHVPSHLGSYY
# Method in brief: (§1)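 Binding signal is defined as a hexamer's read frequency for one factor over its frequency for the tag-only sample. To obtain reads, GST-fused human transcription factors were expressed in yeast, captured on glutathione beads, barcoded with DNA and pooled with that sample. Pools met 200 nmole of a 16-mer random double-stranded DNA library in Tris/NaCl/DTT/glycerol buffer for 30 min at room temperature before washing, 0.1% formaldehyde crosslinking, proximity ligation (BsaI/T4 ligase, 1 h, 37 °C), PCR and Illumina NextSeq500 sequencing.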
# ELK1 = molecular target: T2, ELK1 (Homo sapiens, UniProt P19419 1-428)
# T2 sequence: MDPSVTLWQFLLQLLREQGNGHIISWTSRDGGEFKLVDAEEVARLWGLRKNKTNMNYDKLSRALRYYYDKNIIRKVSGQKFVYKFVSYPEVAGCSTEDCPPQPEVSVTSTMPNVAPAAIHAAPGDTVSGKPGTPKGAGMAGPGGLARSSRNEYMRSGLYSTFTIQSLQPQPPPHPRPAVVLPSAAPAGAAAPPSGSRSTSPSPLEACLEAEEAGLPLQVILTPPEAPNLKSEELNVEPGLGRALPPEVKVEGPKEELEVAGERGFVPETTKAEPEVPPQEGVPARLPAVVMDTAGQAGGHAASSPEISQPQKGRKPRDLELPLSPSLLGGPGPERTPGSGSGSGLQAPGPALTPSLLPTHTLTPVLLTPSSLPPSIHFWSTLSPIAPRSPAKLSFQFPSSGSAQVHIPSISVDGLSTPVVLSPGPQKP
# Method in brief: as §1
# GABPA = molecular target: T3, GABPA (Homo sapiens, UniProt Q06546 1-454)
# T3 sequence: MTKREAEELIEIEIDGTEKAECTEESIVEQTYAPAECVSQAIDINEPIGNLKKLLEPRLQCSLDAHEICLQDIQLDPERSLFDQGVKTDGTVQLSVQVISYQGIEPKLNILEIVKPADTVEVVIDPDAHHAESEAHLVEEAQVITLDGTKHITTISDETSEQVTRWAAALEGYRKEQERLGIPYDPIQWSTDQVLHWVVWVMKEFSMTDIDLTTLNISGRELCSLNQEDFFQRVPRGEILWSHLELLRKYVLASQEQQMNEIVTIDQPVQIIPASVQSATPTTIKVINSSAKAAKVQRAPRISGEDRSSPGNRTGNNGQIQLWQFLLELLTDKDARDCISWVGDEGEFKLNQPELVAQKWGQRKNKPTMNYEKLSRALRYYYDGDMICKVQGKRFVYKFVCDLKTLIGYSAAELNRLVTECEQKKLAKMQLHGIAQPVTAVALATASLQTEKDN
# Method in brief: as §1
# ERG = molecular target: T4, ERG (Homo sapiens, UniProt P11308 1-479)
# T4 sequence: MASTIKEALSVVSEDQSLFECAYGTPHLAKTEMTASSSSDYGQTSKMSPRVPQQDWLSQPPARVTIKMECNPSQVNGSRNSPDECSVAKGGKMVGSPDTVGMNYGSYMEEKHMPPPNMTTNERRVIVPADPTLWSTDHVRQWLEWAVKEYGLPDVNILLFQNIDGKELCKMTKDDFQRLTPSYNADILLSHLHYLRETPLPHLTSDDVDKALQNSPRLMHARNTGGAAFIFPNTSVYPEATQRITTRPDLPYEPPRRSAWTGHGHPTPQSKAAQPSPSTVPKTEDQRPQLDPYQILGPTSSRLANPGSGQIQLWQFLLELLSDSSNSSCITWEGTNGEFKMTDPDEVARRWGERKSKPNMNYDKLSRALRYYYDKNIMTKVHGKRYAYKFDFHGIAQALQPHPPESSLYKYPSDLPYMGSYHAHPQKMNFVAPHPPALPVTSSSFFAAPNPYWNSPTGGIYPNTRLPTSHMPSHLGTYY
# Method in brief: as §1
# ELF1 = ELF1 (Homo sapiens, UniProt P32519 1-619)
# Method in brief: as §1
# SPIB = SPIB (Homo sapiens, UniProt Q01892 1-262)
# Method in brief: as §1
# ELK3 = molecular target: T5, ELK3 (Homo sapiens, UniProt P41970 1-407)
# T5 sequence: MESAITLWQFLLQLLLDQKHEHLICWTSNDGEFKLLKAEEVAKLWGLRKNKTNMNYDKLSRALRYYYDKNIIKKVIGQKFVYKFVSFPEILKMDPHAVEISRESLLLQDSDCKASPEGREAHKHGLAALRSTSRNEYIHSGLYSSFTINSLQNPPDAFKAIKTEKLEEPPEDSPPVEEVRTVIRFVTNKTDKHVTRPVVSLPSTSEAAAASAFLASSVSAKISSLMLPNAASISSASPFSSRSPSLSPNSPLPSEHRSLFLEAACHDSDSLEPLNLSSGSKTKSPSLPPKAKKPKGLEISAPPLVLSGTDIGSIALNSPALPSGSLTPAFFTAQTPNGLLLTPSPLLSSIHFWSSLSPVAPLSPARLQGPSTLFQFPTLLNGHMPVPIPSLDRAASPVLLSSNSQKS
# Method in brief: as §1
# ETV5 = ETV5 (Homo sapiens, UniProt P41161 1-510)
# Method in brief: as §1
# SPIC = molecular target: T6, SPIC (Homo sapiens, UniProt Q8N5J4 1-248)
# T6 sequence: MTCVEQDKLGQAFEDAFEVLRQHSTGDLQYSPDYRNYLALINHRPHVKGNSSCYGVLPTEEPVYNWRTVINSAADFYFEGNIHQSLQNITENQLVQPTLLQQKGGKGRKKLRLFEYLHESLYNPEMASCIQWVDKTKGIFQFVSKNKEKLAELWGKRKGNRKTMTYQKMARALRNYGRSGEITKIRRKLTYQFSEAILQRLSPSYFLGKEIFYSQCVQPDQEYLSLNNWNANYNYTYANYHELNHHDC
# Method in brief: as §1
# ETV1 = ETV1 (Homo sapiens, UniProt P50549 1-477)
# Method in brief: as §1
# ERF = molecular target: T7, ERF (Homo sapiens, UniProt P50548 1-548)
# T7 sequence: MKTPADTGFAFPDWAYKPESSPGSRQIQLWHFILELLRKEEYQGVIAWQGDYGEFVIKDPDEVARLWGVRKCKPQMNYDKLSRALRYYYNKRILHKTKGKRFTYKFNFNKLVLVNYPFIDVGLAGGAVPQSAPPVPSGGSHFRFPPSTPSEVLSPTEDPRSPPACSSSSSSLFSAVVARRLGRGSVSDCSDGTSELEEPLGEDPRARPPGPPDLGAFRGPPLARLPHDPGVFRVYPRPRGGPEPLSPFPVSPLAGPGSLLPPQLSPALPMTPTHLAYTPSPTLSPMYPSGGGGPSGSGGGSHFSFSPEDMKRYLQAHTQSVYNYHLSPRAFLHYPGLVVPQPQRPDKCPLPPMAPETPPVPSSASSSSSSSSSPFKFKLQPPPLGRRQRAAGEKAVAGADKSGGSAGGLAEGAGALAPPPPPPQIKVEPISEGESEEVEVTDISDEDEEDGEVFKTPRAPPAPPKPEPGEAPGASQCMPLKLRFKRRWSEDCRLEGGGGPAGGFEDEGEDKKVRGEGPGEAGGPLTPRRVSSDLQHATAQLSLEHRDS
# Method in brief: as §1
# ETS2 = molecular target: T8, ETS2 (Homo sapiens, UniProt P15036 1-469)
# T8 sequence: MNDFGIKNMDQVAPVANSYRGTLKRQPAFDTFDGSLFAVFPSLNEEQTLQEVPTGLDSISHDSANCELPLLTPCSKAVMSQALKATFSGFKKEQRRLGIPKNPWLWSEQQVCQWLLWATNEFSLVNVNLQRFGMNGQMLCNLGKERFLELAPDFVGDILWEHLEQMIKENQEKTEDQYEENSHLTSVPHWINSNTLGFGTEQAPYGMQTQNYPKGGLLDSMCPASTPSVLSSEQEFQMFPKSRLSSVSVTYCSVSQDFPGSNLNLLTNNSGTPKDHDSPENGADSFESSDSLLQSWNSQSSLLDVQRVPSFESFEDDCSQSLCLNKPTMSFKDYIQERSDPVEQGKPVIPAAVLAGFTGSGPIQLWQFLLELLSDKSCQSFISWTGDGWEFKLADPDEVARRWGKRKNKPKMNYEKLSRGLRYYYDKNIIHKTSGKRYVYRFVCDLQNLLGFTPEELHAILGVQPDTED
# Method in brief: as §1
# SPDEF = molecular target: T9, SPDEF (Homo sapiens, UniProt O95238 1-335)
# T9 sequence: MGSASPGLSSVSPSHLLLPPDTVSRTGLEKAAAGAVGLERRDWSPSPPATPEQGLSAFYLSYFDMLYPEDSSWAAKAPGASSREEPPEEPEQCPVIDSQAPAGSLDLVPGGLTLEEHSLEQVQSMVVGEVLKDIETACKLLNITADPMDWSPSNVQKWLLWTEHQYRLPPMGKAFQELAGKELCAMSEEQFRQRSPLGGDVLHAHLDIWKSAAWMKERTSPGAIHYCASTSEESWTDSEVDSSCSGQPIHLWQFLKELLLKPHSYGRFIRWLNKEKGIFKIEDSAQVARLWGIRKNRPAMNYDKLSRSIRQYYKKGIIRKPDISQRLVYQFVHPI
# Method in brief: as §1
# Chain of SPIB (Q01892 whole entry): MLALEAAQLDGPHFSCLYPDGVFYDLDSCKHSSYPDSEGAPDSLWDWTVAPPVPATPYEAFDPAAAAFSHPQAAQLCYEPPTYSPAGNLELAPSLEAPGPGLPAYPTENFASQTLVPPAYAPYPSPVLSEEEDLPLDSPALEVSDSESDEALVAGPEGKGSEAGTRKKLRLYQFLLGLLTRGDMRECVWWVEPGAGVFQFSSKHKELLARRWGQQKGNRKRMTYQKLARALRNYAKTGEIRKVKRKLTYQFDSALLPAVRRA
# Chain of ETV1 (P50549 whole entry): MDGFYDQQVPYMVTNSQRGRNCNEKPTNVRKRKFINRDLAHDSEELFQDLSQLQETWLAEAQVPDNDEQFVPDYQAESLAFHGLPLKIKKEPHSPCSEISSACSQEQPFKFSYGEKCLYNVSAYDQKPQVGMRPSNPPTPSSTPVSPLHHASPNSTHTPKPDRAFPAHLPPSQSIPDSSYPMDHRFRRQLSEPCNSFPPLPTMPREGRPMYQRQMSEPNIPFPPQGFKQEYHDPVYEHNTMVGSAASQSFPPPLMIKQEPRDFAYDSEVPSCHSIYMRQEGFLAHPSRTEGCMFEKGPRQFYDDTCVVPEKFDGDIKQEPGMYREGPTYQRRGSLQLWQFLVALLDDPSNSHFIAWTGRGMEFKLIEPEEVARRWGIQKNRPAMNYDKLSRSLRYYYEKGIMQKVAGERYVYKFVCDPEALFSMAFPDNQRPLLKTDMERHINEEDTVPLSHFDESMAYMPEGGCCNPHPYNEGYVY
# Chain of ETV5 (P41161 whole entry): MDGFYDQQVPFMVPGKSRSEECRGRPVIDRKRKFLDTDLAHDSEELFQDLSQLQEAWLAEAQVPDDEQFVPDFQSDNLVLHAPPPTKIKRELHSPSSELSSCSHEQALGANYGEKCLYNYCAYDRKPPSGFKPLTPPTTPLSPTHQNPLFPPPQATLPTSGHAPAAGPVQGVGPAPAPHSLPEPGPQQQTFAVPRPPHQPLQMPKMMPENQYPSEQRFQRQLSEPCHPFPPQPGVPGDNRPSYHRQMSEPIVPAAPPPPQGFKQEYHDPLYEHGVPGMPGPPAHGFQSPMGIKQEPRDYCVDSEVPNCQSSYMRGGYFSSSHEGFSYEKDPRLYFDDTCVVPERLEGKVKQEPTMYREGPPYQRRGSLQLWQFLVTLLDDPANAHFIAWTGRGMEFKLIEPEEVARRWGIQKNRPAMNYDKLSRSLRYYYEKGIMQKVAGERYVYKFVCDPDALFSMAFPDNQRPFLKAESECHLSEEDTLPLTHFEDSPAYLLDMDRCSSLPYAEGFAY
# Chain of ELF1 (P32519 whole entry): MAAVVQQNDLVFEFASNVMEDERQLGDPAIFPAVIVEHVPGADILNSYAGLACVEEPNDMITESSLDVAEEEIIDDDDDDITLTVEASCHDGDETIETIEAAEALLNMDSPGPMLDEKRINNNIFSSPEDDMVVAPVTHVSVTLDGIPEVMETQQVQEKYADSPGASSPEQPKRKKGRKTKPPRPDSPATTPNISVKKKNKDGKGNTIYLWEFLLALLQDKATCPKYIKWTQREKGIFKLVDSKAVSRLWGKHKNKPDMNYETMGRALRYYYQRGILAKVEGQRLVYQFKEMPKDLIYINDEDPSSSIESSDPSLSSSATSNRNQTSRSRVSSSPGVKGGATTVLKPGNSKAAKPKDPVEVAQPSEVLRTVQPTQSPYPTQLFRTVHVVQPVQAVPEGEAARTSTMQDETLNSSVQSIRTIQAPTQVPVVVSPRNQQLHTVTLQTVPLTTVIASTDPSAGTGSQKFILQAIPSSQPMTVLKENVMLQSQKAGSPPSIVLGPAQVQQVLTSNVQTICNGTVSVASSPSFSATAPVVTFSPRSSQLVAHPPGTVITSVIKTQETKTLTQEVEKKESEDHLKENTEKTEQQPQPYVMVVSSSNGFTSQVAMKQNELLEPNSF
sequence,measurement,setting,value
TGGTGG,binding signal,FLI1,"1.11 fold enrichment (6-mer frequency, TF over GST control)"
same,binding signal,ELK1,"1.01 fold enrichment (6-mer frequency, TF over GST control)"
same,binding signal,GABPA,"1.12 fold enrichment (6-mer frequency, TF over GST control)"
same,binding signal,ERG,"1.1 fold enrichment (6-mer frequency, TF over GST control)"
same,binding signal,ELF1,"1.03 fold enrichment (6-mer frequency, TF over GST control)"
same,binding signal,SPIB,"1.05 fold enrichment (6-mer frequency, TF over GST control)"
same,binding signal,ELK3,"1.22 fold enrichment (6-mer frequency, TF over GST control)"
same,binding signal,ETV5,"1.03 fold enrichment (6-mer frequency, TF over GST control)"
same,binding signal,SPIC,"1.03 fold enrichment (6-mer frequency, TF over GST control)"
same,binding signal,ETV1,"1.04 fold enrichment (6-mer frequency, TF over GST control)"
same,binding signal,ERF,"1.1 fold enrichment (6-mer frequency, TF over GST control)"
same,binding signal,ETS2,"1.08 fold enrichment (6-mer frequency, TF over GST control)"
same,binding signal,SPDEF,"1.02 fold enrichment (6-mer frequency, TF over GST control)"
